According to PubChem BioAssay AID720716 (Broad Institute, 2013):
Calls of active or inactive are those of the source.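 How the source made its calls: active means compounds whose fitted half-maximal concentration is at most twice the top tested dose; inconclusive means flat curve with 30 to 70% signal loss, or poor fit; inactive means flat, opposite-direction or too weak compounds.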

Assay: EF1alpha-driven Renilla reporter with control 3'UTR suppression – Clone20-Shn3RL cells, dual-Glo, dry powder, counter-screen for Shn3 3'UTR targeting project, dose response (AID 720716)

SMILES	outcome
CCOC(=O)c1ccc(NC(=O)Cn2ncc(Cl)c(Cl)c2=O)cc1	inactive
CC(=O)N1CCN(C(=O)CCc2cc(C(C)(C)C)c(O)c(C(C)(C)C)c2)CC1	inactive
O=C1CSc2ccc(C(=O)Nc3cccc(S(=O)(=O)Nc4ccc(Br)cc4)c3)cc2N1	inactive
Nc1nonc1C(=O)NCCNCc1cc(Br)ccc1OCc1ccc(F)cc1	inactive
Cc1cc(N2CCCC2=O)cc(C)c1S(=O)(=O)NCCOc1ccc(C(C)(C)C)cc1	inactive
O=c1c2ccccc2nc2n1C(CSCc1ccc(Cl)cc1Cl)CS2 (configuration not stated)	inactive
COc1ccc(NC(=O)c2nc(S(=O)(=O)Cc3cccc(C)c3)ncc2Cl)c(OC)c1	inactive
COc1ccc(NS(=O)(=O)c2ccc(C(=O)N3CCCCCC3)cc2)cc1	inactive
COc1ccc2c(c1)c(CC(=O)Nc1cc(C)ccc1C)c(C)n2C(=O)c1ccc(Cl)cc1	inactive
COc1ccccc1N1CCN(c2ncc(C(=O)N3CCN(c4cccc(Cl)c4)CC3)c3ccccc23)CC1	inactive
COc1cc2ncnc(N[C@H](C)c3ccccc3)c2cc1OC	inactive
CN(CC(=O)Nc1cccc(S(=O)(=O)N2CCOCC2)c1)CC(=O)Nc1ccc(Cl)c(C(F)(F)F)c1	inactive
CC(C)[C@H](NC(=O)OC(C)(C)C)c1nnc(S(=O)(=O)Cc2c(F)cccc2Cl)o1	inactive
CCCc1nnc(NC(=O)c2nc(S(=O)(=O)Cc3ccc(C)cc3)ncc2Cl)s1	inactive
COc1ccc(Nc2nc(N3CCCCC3)c3ccccc3n2)cc1	inactive
CCCOc1ccccc1C1CC(=O)Nc2cc3c(cc21)OCO3 (configuration not stated)	inactive
Cc1ccc2cc(CN(CC3CCCO3)C(=O)NC3CCCCC3)c(=O)[nH]c2c1C (configuration not stated)	inactive
CC(C)(C)NC(=O)CSc1nc2ccc(NC(=O)CSc3nnnn3Cc3ccccc3)cc2s1	inactive
CN(C(=O)COc1ccccc1C(=O)NCCOc1ccccc1)c1ccccc1	inactive
O=C(c1nnsc1S(=O)c1ccc(Cl)cc1)N1CCOCC1 (configuration not stated)	inactive
CC(=O)Nc1cccc(NC(=O)CSc2ncc(-c3ccc(Cl)cc3)n2Cc2ccco2)c1	inactive
Cc1cc2c(cc(C(=O)N3CCC(C(=O)NC4CCCC4)CC3)n2Cc2c(F)cccc2Cl)o1	inactive
COc1cc(CN2CCc3ccccc3C2)ccc1O	inactive
Fc1ccc(-n2nnnc2-c2cnc(-c3cccs3)nc2C(F)(F)F)cc1	inactive
CCOC(=O)C1(Cc2ccc(Cl)cc2)CCN(C(C)Cc2ccc(O)c(OC)c2)CC1 (configuration not stated)	inactive
CCOC(=O)C1CCN(C(=O)c2ccc(OCC(=O)Nc3cccc(C(F)(F)F)c3)c(OC)c2)CC1	inactive
CN(C)c1nc(-c2ccccn2)nnc1-c1ccccc1	inactive
